# Test results published in PubChem BioAssay (NCATS).
# Where “and” joins values, the source holds several entries; their conditions need not be identical. Equal values may be shown once. Inconclusive results are not listed. A call without a number means that no potency is given here. Calls of active or inactive are those of the source. Unless noted, the call rests on the fitted dose curve; in most records, active means well fitted curve in the direction sought with a large enough effect; inconclusive means small, poorly fitted or top-dose-only effect, or another doubt; inactive means no such curve, though single readings can be large; an effect the other way counts as inactive or inconclusive.
# How the values were obtained:
# [1] = system: Zika virus NS2B-NS3 protease; assay: Primary screen GU AMC qHTS for Zika virus inhibitors (AID 1347154); further: nearly all actives have a fitted effect of over 70% in size
# Summary of the method: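 Unlinked Zika NS2B hydrophilic domain–NS3 protease complex at 25 nM in 10 mM Tris-HCl pH 8.0, 0.01% Tween 20, with an AMC peptide substrate. Fluorescence change (340/450 nm) over 15 min at room temperature, normalized to controls, fitted to 4-parameter Hill.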
# [2] = Primary qHTS for small molecule stabilizers of the endoplasmic reticulum resident proteome: Secreted ER Calcium Modulated Protein (SERCaMP) assay (AID 1508630)
# Summary of the method: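 GLuc-SERCaMP-expressing SH-SY5Y cells, pretreated 16 h with compound, are challenged with thapsigargin to empty ER calcium stores; after 4 h, coelenterazine is added directly to the medium and luminescence is imaged.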
# [3] = AP1 Signaling Pathway (AID 357; active means well fitted curve in either direction with a large enough effect, not every such curve was filed as active;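 further: ME-180 reporter cells stimulated with EGF at its EC50 level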); conditions: ME-180 AP-1-bla reporter, EGF-induced, beta-lactamase ratio, 5 h
# Summary of the method: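 Cells are seeded overnight, exposed to compound titrations and an EC50 level of EGF for 5 hours at 37 °C, then loaded with CCF4 dye for 2.5 hours. Beta-lactamase activity under the AP-1 element is read as a blue/green ratio.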
# [4] = molecular target: Cytochrome P450 1A2 (Homo sapiens) (UniProt P05177); assay: p450-cyp1a2 (AID 410; calls by dose curve)
# Sequence of Cytochrome P450 1A2 (Homo sapiens) (P05177 whole entry, looked up): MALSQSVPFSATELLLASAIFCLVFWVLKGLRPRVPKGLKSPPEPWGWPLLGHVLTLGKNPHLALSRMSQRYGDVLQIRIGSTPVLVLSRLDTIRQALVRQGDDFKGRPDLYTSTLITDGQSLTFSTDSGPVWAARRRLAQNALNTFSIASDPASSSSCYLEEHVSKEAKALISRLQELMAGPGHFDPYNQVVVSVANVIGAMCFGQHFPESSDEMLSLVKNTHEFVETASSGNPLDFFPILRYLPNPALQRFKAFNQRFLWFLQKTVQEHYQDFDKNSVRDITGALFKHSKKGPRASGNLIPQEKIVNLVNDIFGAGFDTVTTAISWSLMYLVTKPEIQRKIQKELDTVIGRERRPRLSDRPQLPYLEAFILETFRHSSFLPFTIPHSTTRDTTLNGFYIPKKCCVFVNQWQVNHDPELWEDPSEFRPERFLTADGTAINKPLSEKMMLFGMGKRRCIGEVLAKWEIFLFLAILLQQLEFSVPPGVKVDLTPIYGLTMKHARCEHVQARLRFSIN
# Summary of the method: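 Luminescent readout of luciferin formed from Luciferin-ME by human CYP1A2; data normalized against complete inhibition by 57 uM furafylline. Enzyme 20nM, substrate 100uM at Km, 100mM KPO4 buffer, 60 min reaction at room temperature.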
# [5] = NFAT Signaling Pathway (AID 444; active means well fitted curve in either direction with a large enough effect, not every such curve was filed as active;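 further: carbachol stimulus at about its EC50 of 1 µM final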); conditions: Jurkat NFAT-bla M1, carbachol, beta-lactamase ratio, 5 h
# Summary of the method: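 Jurkat cells with NFAT-driven β-lactamase reporter and co-expressed M1 receptor, stimulated with carbachol (final 1 uM, ~EC50), compound titration, 5 h at 37 °C. CCF4 loaded 1 h at RT; 460/530 nm ratio gave %activity and AC50.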
# [6] = Stat Signaling Pathway (AID 446; active means well fitted curve in either direction with a large enough effect, not every such curve was filed as active;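 further: ME-180 cervical cancer cells given 40 pM IL-6 alongside compound; SIE-controlled beta-lactamase reporter measured as 460/530 nm FRET emission ratio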); conditions: ME-180 SIE beta-lactamase reporter, IL-6 stimulated, 5 h
# Summary of the method: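 ME-180 SIE-bla cells; overnight plating; cpd + IL-6 40 pM, 5 h, 37 C; LiveBLAzer 2.5 h RT; 460/530 nm emission ratio. Normalized to 300 pM IL-6 and 125 nM JAK inhibitor controls.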
# [7] = molecular target: Glucocorticoid receptor (Homo sapiens) (UniProt P04150); assay: GR-GFP Redistribution (AID 450;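 active means compounds whose dose series gives a full or clear partial fitted curve of increased nuclear translocation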; further: potency means the concentration at half of the fitted maximal effect); conditions: U2OS GR-GFP nuclear translocation, laser cytometry, 2 h
# Sequence of Glucocorticoid receptor (Homo sapiens) (P04150 whole entry, looked up, the tested form may be a part): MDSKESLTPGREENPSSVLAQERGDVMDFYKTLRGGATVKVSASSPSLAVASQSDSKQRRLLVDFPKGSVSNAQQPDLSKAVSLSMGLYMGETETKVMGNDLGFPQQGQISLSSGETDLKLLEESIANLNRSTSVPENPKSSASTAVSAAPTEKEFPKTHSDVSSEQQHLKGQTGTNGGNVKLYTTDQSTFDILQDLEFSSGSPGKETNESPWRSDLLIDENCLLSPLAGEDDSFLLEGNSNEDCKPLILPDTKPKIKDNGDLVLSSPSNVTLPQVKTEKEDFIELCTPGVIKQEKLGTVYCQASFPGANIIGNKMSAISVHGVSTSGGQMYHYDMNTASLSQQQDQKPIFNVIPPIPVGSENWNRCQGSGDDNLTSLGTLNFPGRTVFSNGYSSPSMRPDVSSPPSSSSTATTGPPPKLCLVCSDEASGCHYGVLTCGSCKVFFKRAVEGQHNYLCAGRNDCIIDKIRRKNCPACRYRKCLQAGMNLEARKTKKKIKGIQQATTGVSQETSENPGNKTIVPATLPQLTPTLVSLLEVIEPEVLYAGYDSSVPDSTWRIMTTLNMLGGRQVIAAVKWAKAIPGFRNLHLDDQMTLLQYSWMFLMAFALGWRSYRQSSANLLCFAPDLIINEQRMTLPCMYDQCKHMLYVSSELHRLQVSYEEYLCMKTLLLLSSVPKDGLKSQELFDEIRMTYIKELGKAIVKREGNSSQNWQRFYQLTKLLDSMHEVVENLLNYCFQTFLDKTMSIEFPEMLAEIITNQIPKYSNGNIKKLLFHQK
# [8] = molecular target: Glucocorticoid receptor (Homo sapiens) (UniProt P04150); assay: GR-EFC Redistribution (AID 451; calls by dose curve; further: potency means the concentration at half of the fitted maximal effect); conditions: CHO-K1 GR-EFC translocation, beta-gal luminescence, 2 h
# Summary of the method: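 CHO-K1 cells expressing nuclear EA and GR-ED fragments of b-gal; compounds titrated up to 46 uM final, 2 h at 37 C. GR nuclear translocation read as complemented b-gal luminescence after 1 h RT detection.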
# [9] = molecular target: Mitogen-activated protein kinase 10 (Mus musculus) (UniProt Q61831); assay: JNK3 AlphaScreen Assay (AID 530; active means well fitted curve in either direction with a large enough effect, not every such curve was filed as active;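 further: kinase came from lysate of stimulated human HepG2 cells; signal reports phosphorylation of biotinylated GST-cJun 1-79 at Ser73 with 10 µM ATP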)
# Summary of the method: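 Pre-activated (IL-1β/TNFα) JNK3 in HepG2 lysates phosphorylates biotin-GST-cJun(1-79), 10 uM ATP; anti-phospho-cJun(Ser73) AlphaScreen read at room temperature, pH 7.6 Tris buffer. Compounds pre-incubated 15 min as titrations.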
# [10] = molecular target: Guanine nucleotide-binding protein G(i) subunit alpha-1 (Homo sapiens) (UniProt P63096); assay: qHTS Assay for Inhibitors of RGS12 GoLoco Motif Activity (Green Fluorophore) (AID 879);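 further: negative values mean loss of peptide binding seen as reduced polarization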
# Sequence of Guanine nucleotide-binding protein G(i) subunit alpha-1 (Homo sapiens) (P63096 whole entry, looked up): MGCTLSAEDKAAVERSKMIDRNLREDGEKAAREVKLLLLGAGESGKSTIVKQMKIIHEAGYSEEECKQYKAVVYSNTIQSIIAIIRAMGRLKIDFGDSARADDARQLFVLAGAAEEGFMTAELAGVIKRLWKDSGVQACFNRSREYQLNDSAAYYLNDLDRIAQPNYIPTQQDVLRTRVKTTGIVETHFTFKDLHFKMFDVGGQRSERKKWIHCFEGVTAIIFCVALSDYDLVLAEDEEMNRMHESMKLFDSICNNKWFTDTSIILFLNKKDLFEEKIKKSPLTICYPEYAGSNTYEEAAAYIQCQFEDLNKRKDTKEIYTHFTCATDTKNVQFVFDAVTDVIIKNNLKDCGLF
# Summary of the method: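 Fluorescence polarization assay: 50 nM Gαi1 with 10 nM FITC-labeled RGS12 GoLoco peptide in 10 mM Tris pH 7.5, 150 mM NaCl, 0.1 mM GDP, 0.05% NP40, 10 min at room temperature with compound.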
# [11] = molecular target: Cytochrome P450 2C9 (Homo sapiens) (UniProt P11712); assay: qHTS Assay for Inhibitors and Substrates of Cytochrome P450 2C9 (AID 883); further: potency means the concentration at half of the fitted maximal effect; nearly all actives have a fitted effect of over 60% in size
# Summary of the method: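 Signal: luciferase luminescence reporting luciferin produced by CYP2C9. Conditions: 10nM enzyme, Luciferin-H 100uM at KM, 25mM KPO4, 37C, 60 min NADPH-driven reaction. Reference: 57uM sulphaphenazole as 100% inhibition.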
# [12] = molecular target: Cytochrome P450 3A4 (Homo sapiens) (UniProt P08684); assay: qHTS Assay for Inhibitors and Substrates of Cytochrome P450 3A4 (AID 884); further: potency means the concentration at half of the fitted maximal effect; nearly all actives have a fitted effect of over 50% in size
# Sequence of Cytochrome P450 3A4 (Homo sapiens) (P08684 whole entry, looked up): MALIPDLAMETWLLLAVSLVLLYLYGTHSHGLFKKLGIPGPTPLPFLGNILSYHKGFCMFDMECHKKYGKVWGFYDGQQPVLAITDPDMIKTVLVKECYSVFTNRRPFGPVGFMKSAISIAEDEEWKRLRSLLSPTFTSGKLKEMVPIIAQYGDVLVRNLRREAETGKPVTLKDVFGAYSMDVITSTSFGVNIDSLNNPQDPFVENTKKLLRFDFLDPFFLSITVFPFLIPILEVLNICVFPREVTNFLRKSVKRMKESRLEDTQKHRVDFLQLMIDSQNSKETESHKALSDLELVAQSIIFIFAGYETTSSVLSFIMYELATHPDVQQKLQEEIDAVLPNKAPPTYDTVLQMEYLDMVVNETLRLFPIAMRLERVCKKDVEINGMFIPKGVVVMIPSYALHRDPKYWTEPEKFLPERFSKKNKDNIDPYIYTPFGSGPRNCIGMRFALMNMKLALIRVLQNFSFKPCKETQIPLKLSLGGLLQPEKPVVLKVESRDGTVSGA
# Summary of the method: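 20 nM human CYP3A4 with 25 uM Luciferin-PPXE (at KM) in 200 mM KPO4, preincubated 10 min with compound; NADPH regeneration started a 60 min RT reaction. Luciferin detected by luminescence, normalized to 57 uM ketoconazole as full inhibition.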
# [13] = molecular target: Cytochrome P450 3A4 (Homo sapiens) (UniProt P08684); assay: qHTS Assay for Activators of Cytochrome P450 3A4 (AID 885); further: nearly all actives have a fitted effect of over 65% in size
# Summary of the method: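 20nM CYP3A4 + 25uM Luciferin-PPXE (=KM), 200mM KPO4; cpd 10 min RT; NADPH regen, 60 min RT; stop w/ detection buffer, 20 min; luminescence. Normalized to 57 uM ketoconazole.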
# [14] = qHTS Assay for Identification of Small Molecule Agonists for Thrombopoietin (TPO) Signaling Pathway (AID 917)
# Summary of the method: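 Murine Ba/F3 cells stably expressing human TPO receptor and a Glycoprotein IIb promoter–luciferase reporter were IL-3-starved overnight, then treated with compounds plus TPO (26 pM final, its EC50) for 24 hrs at 37 C; luminescence was read.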
# [15] = molecular target: Pyruvate kinase (Leishmania mexicana) (UniProt Q27686); assay: qHTS Validation Assay for Inhibitors of Leishmania Mexicana Pyruvate Kinase (AID 945)
# Summary of the method: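 Compounds are tested as eight-point concentration series. Reactions contain 0.2 nM LmPYK E451W, 0.5 mM PEP, 0.1 mM ADP, 7 mM MgCl2 and 50 mM KCl at pH 7.2, run 1 h at room temperature, then read by PKLight luminescence.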
# [16] = molecular target: Pyruvate kinase PKM (Homo sapiens) (UniProt P14618); assay: qHTS Assay for Activators of Human Muscle Pyruvate Kinase (AID 954; active means well fitted curve in the direction sought with a large enough effect, not every such curve was filed as active)
# Summary of the method: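 Luminescence from a luciferase ATP-detection/stop reagent reported PKM2 activity. Reactions contained 0.1 nM purified human enzyme, 0.5 mM PEP, 0.1 mM ADP and 7 mM MgCl2 at pH 7.2, run 1 h at RT.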
# [17] = molecular target: Alpha-galactosidase A (Homo sapiens) (UniProt P06280); assay: Counterscreen for Glucocerebrosidase Inhibitors: qHTS Assay for Human alpha-Galactosidase at pH 4.5 (AID 992)
# Summary of the method: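 Enzyme at 2 nM final was combined with compound (0.7 nM to 77 uM) and 80 uM 4-methylumbelliferyl alpha-D-galactopyranoside in 50 mM citric acid, 0.005% Tween-20, pH 4.5. After 20 min at room temperature, fluorescence was read (Ex 365/Em 440 nm); AC50 came from Hill fits.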
# [18] = molecular target: alpha-glucosidase (Oryza sativa, rice) (UniProt Q653V4); assay: Counterscreen for Glucocerebrosidase Inhibitors: qHTS Assay for Rice alpha-Glucosidase at pH 5.0 (AID 997)
# Summary of the method: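 Rice alpha-glucosidase (4 nM final) with 400 uM 4-methylumbelliferyl-alpha-D-glucopyranoside in citrate buffer pH 5.0, 20 min at room temperature, stopped at pH 10; fluorescence 365/440 nm, compounds 0.7 nM–77 uM, AC50 from Hill fits.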
# [19] = qHTS Assay for Lipid Storage Modulators (AID 1519; calls by dose curve); conditions: Drosophila S3 cells, BODIPY lipid droplet/cell ratio, laser cytometry, cells loaded with oleic acid
# Summary of the method: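 Cells seeded at 5,000 per well were treated with compounds over a concentration series and loaded with oleic acid (400 uM, as added). Lipid droplet fluorescence (488 nm excitation, 500-530 nm channel) was read by laser-scanning cytometry and normalized to 20 uM Triacsin C.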
# [20] = molecular target: DNA dC->dU-editing enzyme APOBEC-3G (Homo sapiens) (UniProt Q9HC16); assay: qHTS for inhibitors of Vif-A3G interactions: Validation (AID 588379)
# Sequence of DNA dC->dU-editing enzyme APOBEC-3G (Homo sapiens) (Q9HC16 whole entry, looked up): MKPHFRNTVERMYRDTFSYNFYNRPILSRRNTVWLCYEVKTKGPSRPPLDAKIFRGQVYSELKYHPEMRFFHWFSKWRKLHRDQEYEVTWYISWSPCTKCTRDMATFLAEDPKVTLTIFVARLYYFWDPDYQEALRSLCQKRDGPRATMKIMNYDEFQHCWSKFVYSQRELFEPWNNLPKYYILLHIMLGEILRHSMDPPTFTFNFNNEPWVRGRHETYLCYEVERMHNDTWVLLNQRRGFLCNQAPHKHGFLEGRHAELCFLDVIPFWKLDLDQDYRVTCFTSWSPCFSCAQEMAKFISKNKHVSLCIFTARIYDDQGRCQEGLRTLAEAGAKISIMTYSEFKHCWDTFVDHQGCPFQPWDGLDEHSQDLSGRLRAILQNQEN
# Summary of the method: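 HeLa cells stably expressing Vif and A3G-eYFP, 700 cells/well, incubated overnight at 37 deg C, then exposed to compound overnight at 37 deg C. Inhibition of Vif-mediated degradation read as increased yellow fluorescence (Ex 488/Em 500-530) by laser-scanning cytometry.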
# [21] = molecular target: Rap guanine nucleotide exchange factor 3 (Homo sapiens) (UniProt O95398); assay: Confirmatory qHTS for antagonist of cAMP-regulated guanine nucleotide exchange factor 3 (EPAC1) (AID 1645880); further: nearly all actives have a fitted effect of over 55% in size
# Sequence of Rap guanine nucleotide exchange factor 3 (Homo sapiens) (O95398 whole entry, looked up): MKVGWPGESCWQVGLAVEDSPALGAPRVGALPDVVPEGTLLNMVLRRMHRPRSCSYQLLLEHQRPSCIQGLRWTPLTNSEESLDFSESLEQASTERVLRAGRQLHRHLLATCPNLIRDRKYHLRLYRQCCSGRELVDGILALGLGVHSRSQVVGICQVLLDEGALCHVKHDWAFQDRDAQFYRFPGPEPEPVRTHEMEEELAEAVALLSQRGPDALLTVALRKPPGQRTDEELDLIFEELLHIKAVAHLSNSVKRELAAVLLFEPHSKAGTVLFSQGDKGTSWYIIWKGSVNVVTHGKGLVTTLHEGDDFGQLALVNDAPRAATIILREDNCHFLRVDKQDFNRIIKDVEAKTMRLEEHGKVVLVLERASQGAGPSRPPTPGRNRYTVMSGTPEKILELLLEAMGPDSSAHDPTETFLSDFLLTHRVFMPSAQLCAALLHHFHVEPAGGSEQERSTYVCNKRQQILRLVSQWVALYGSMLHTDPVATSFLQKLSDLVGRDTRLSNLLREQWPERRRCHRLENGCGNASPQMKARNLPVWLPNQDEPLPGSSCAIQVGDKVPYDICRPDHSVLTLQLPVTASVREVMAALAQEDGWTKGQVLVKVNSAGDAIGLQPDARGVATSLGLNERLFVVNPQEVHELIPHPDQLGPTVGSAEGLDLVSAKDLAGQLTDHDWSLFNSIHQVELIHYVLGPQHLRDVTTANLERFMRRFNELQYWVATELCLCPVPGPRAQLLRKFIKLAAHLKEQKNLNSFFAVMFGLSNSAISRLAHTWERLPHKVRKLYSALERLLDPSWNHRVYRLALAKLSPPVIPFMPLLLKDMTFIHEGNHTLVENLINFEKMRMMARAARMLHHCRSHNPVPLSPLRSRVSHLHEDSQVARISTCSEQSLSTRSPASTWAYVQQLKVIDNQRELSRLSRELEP
# Summary of the method: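 Nucleotide exchange uses 100 nM EPAC1, 250 nM RAP1B-BODIPY-GDP and 50 uM GDP, with compounds in a concentration-titration series. After 5 min at room temperature, fluorescence (480 nm ex/540 nm em) is read every 5 min for 30 min. Data are normalized to control ATA and DMSO.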
# [22] = molecular target: Rap guanine nucleotide exchange factor 3 (Homo sapiens) (UniProt O95398); assay: Confirmatory qHTS for agonist of cAMP-regulated guanine nucleotide exchange factor 3 (EPAC1) (AID 1645881);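 further: EPAC1 catalysed release of BODIPY-GDP from Rap1B seen as fluorescence loss; nearly all actives have a fitted effect of over 75% in size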
# [23] = molecular target: Rap guanine nucleotide exchange factor 4 (Homo sapiens) (UniProt Q8WZA2); assay: Confirmatory qHTS for agonist of cAMP-regulated guanine nucleotide exchange factor 4 (EPAC2) (AID 1645884);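 further: nucleotide exchange releases bodipy-GDP from Rap1 and this lowers its fluorescence; nearly all actives have a fitted effect of over 65% in size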
# [24] = molecular target: Rap guanine nucleotide exchange factor 4 (Homo sapiens) (UniProt Q8WZA2); assay: Confirmatory qHTS for antagonist of cAMP-regulated guanine nucleotide exchange factor 4 (EPAC2) (AID 1645885); further: nearly all actives have a fitted effect of over 25% in size
# [25] = molecular target: 3',5'-cyclic-AMP phosphodiesterase 4B (Homo sapiens) (UniProt Q07343); assay: qHTS Assay for Inhibitors of PDE-IV (AID 607; active means well fitted activation curve with a large enough effect in the main read-out, with a control signal flat, not every such curve was filed as active)
# Sequence of 3',5'-cyclic-AMP phosphodiesterase 4B (Homo sapiens) (Q07343 whole entry, looked up): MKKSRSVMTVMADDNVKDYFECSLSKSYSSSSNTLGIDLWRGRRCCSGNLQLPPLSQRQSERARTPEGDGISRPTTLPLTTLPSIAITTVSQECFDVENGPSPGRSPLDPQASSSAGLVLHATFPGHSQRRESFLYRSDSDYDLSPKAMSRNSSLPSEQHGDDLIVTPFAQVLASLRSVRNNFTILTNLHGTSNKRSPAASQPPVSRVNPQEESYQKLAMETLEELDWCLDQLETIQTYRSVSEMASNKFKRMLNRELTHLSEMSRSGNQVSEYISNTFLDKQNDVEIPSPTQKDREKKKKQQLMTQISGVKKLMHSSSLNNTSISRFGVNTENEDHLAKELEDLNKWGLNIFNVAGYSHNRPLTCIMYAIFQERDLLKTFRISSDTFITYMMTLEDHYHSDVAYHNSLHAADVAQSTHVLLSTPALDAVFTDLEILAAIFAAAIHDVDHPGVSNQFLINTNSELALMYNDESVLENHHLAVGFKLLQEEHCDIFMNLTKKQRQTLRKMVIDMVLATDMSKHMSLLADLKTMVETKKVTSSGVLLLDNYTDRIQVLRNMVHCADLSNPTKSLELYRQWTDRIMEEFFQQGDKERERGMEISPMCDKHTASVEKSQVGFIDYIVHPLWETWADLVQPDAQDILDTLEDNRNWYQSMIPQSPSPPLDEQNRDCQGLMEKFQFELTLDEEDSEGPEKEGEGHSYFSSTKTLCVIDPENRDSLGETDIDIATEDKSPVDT
# Summary of the method: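 ACTOne HEK293 cells carry a modified cAMP-gated CNG channel and express endogenous PDE4; plated 1000 cells/well, compounds up to 22.9 uM final. Membrane-potential dye fluorescence (ex 535/em 590) was read; parental cells received 10 uM forskolin + 100 uM RO 20-1724.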
# [26] = molecular target: Ubiquitin carboxyl-terminal hydrolase 1 (Homo sapiens) (UniProt O94782); assay: Inhibitors of USP1/UAF1: Pilot qHTS (AID 504865);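 further: rhodamine fluorescence freed from ubiquitin-rhodamine substrate followed over time; top concentration of the series differs between compounds; nearly all actives have a fitted effect of over 35% in size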
# Sequence of Ubiquitin carboxyl-terminal hydrolase 1 (Homo sapiens) (O94782 whole entry, looked up): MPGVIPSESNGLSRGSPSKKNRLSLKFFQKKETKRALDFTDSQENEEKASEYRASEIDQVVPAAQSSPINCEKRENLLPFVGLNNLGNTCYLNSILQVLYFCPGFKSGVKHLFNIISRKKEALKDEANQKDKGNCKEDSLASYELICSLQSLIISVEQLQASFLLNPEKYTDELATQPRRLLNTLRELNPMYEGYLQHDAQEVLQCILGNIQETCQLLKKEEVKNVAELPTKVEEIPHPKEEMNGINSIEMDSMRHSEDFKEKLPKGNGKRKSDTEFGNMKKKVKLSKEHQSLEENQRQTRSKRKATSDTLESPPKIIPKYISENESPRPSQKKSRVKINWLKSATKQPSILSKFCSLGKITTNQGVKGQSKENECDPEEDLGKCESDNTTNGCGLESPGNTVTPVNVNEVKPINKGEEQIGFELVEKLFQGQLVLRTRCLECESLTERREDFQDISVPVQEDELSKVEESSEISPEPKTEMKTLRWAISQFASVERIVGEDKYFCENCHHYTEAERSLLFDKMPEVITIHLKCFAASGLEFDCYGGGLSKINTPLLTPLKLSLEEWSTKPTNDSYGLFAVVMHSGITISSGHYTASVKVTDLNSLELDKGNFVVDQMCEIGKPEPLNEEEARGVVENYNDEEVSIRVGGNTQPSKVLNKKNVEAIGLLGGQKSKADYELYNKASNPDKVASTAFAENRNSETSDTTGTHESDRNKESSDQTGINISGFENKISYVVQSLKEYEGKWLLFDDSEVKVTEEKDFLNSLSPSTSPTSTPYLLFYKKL
# Summary of the method: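 USP1/UAF1 complex (1nM) preincubated with compound 15 min at room temperature, then Ub-Rho substrate (150nM final) added. Fluorescence read kinetically at 480/540 nm, 6 reads every 60 seconds. Buffer: 50mM HEPES pH 7.8, 0.5mM EDTA, 0.1 mg/ml BSA, 1mM TCEP, 0.01% Tween-20.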
# [27] = measured here: cell count channel max response
# [28] = measured here: lipid channel max response
smiles,measurement,setting,value
CS/C(N)=C(C#N)/C(C#N)=C(\N)SC,Potency,[1],inactive
same,Potency,[2],inactive
S=C(S)O[C@@H]1C[C@@H]2C[C@H]1[C@@H]1CCC[C@H]21,"activity change, negative = inhibition",[3]; at 38 µM (top of the series),6.71% (inactive)
same,Potency,[4],inactive
same,"activity change, negative = inhibition",[5]; at 38 µM (top of the series),-4.29% (inactive)
same,"activity, negative = inhibition",[6]; at 38 µM (top of the series),-20.1% (inactive)
same,Potency,[7],> 46 µM (inactive)
same,Potency,[8],> 46 µM (inactive)
same,Potency,[9],inactive
same,outcome,[10],inactive
same,Potency,[11],3.98 µM (active)
same,Potency,[12],3.98 µM (active)
same,Potency,[13],inactive
same,Potency,[14],inactive
same,Potency,[15],inactive
same,outcome,[16],inactive
same,outcome,[17],inactive
same,outcome,[18],inactive
same,"activity change, negative = inhibition",[19]; at 57.5 µM (top of the series),-0.164% (inactive)
same,max response,[19]; [27],8.79%
same,max response,[19]; [28],9.53%
same,Potency,[20],inactive
same,Potency,[1],inactive
same,Potency,[2],inactive
same,Potency,[21],inactive
same,outcome,[22],inactive
same,outcome,[23],inactive
same,Potency,[24],inactive
COC(=O)[C@@H](N)CSC/C=C(\C)CC/C=C(\C)CCC=C(C)C,Potency,[1],inactive
same,Potency,[2],inactive
CCOC(=O)C12CC1/C(=N\O)c1ccccc1O2 (stereo not drawn),Potency,[1],inactive
same,Potency,[2],inactive
CC(C)NC[C@@H](O)COc1ccc(COCCOC(C)C)cc1,"activity change, negative = inhibition",[3]; at 17.2 µM (top of the series),-0.912% (inactive)
same,Potency,[4],inactive
same,"activity change, negative = inhibition",[5]; at 17.2 µM (top of the series),3.53% (inactive)
same,"activity, negative = inhibition",[6]; at 17.2 µM (top of the series),15.4% (inactive)
same,Potency,[7],> 20.6 µM (inactive) and > 46 µM (inactive)
same,Potency,[8],> 20.6 µM (inactive) and > 46 µM (inactive)
same,Potency,[9],inactive
same,Potency,[25],inactive
same,"activity change, negative = inhibition",[19]; at 25.7 µM (top of the series),-1.04% (inactive)
same,"activity change, negative = inhibition",[19]; at 57.5 µM (top of the series),0.281% (inactive)
same,max response,[19]; [27],2.54% and -5.68%
same,max response,[19]; [28],6.08% and -6.81%
same,Potency,[26],inactive
same,Potency,[20],inactive
same,Potency,[1],inactive
same,Potency,[2],inactive
